# Screening results: PubChem BioAssay, Broad Institute
# The entries come from a sample that favours hits as a whole.
# U2OS ROS induce: raises reactive oxygen species in U2OS cancer cells; U2OS ROS induction, H2DCF-DA fluorescence; ROS induction (% of piperlongumine), % at 10 µM; 2% of 46,000 active; AID 624156; in the data active = ROS induction above about 79%, passing the limit was not always enough;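 note: 0% = DMSO vehicle median and 100% = reference compound median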
# * = called active by the depositor.
SMILES,U2OS ROS induce
O=C(CCCCC(=O)N/N=C/c1ccc(O)c(O)c1O)NO,2
COc1ccc(NC(=O)CSc2n[nH]c(-c3ccc(Cl)cc3Cl)n2)cc1,30
COc1ccc(-c2c(C)nn3c(N)c(-c4ccccc4)cnc23)cc1,120*
Nc1cc(N)nc(SCC(=O)N2CCN(c3ccc(Cl)cc3)CC2)n1,86*
O=C(NCC(O)CO)[C@@]1(CCS(=O)(=O)c2ccccc2)N=C(c2ccc(OCCCO)cc2)O[C@H]1c1ccccc1 (stereo not given in full),-2
C[C@@H]1CCCCO[C@@H](CN(C)C(=O)Cc2ccccc2)[C@@H](C)CN([C@H](C)CO)C(=O)c2cc(NC(=O)Nc3ccccc3)ccc2O1,8
CC(C)NS(=O)(=O)Cc1ccccc1,-8
O=S(=O)(C1=CC23CCCC2(C=C(S(=O)(=O)c2ccc(Cl)cc2)C3)C1)c1ccc(Cl)cc1 (stereo not given),81*
O=C(Nc1nc2ccccc2s1)C1CC1,-7
C[C@H]1CN([C@@H](C)CO)C(=O)CCCn2cc(nn2)CO[C@H]1CN(C)S(=O)(=O)c1ccccc1,-22
CSCCC(C(=O)O)N1C(=O)/C(=C/c2cccnc2)SC1=S (stereo not given),-19
C[C@@H]1CCCCO[C@@H](CN(C)C(=O)Nc2ccc(C(F)(F)F)cc2)[C@@H](C)CN([C@H](C)CO)C(=O)c2cc(NS(=O)(=O)c3ccccc3)ccc2O1,102*
CCOC(=O)c1c(CNc2cccc(C(N)=O)c2)n(C)c2cc(Br)c(OC(C)=O)cc12,53
CC(=O)c1cccc(N(CC(=O)Nc2c(C)cccc2C)S(C)(=O)=O)c1,-12
CCC(=O)c1cc2ccccc2oc1=O,-13
COCCOC(=O)N1C(=O)[C@@]2(c3cc(C#CC4(O)CCCCCC4)ccc31)[C@H](C(=O)NC[C@H](O)c1ccccc1)[C@H]1C(=O)O[C@H](c3ccccc3)[C@H](c3ccccc3)N1[C@@H]2c1ccccc1OCCO,141*
COc1ccc(CN(C)C[C@@H]2Oc3c(NC(=O)Nc4ccc(OC)cc4)cccc3C(=O)N([C@H](C)CO)C[C@H]2C)cc1,12
CN(C)/C=C/C(=S)c1cccs1,2
O=c1cc(CSc2nc3sc4c(c3c(=O)n2Cc2ccco2)CCC4)[nH][nH]1,63
O=C(CCN1C(=O)/C(=C/c2ccc(Cl)cc2)SC1=S)Nc1ccccc1,10
COC(=O)C1c2c(oc3cc(CO)cc(O)c3c2=O)C=CC1O (stereo not given),137*
O=C1O[C@H](c2ccccc2)[C@H](c2ccccc2)N2[C@H]1[C@@H](C(=O)N1CCN(c3ncccn3)CC1)[C@]1(C(=O)Nc3ccc(C#CCCO)cc31)[C@H]2c1ccccc1OCCO,33
CCCn1c(=N)c(C(=O)NC2CCCC2)cc2c(=O)n3ccccc3nc21,18
CCOC(=O)c1sc(NC(=O)c2cc(-c3ccccc3)on2)c(C(=O)OCC)c1C,-8
Cc1ccc(C(=O)CSc2nc(C)nc3sc(C)c(C)c23)cc1,119*
SMILES,U2OS ROS induce
COCCOC(=O)N1C(=O)[C@@]2(c3cc(C#CCNC(N)=O)ccc31)[C@H](C(=O)N1CCc3cc(OC)c(OC)cc3C1)[C@H]1C(=O)O[C@H](c3ccccc3)[C@H](c3ccccc3)N1[C@@H]2c1ccccc1OCCO,0
CCOC(=O)c1c(-c2ccccc2)oc2ccc(N(C(C)=O)S(=O)(=O)c3ccc(OC)cc3)cc12,55
C[C@H](CO)N1C[C@H](C)[C@@H](CN(C)CC2CCCCC2)Oc2ccc(NS(=O)(=O)c3cn(C)cn3)cc2C1=O,-9
COc1ccc(CCNC(=S)NC2CC2)cc1OC,4
O=C(O)C1CCCN(S(=O)(=O)N2CCCCC2)C1 (stereo not given),-2
C[C@@H]1CCCCO[C@H](CN(C)Cc2ccc(C(=O)O)cc2)[C@@H](C)CN([C@H](C)CO)C(=O)c2cc(NC(=O)c3ccccc3)ccc2O1,28
Cc1ccc(S(=O)(=O)N(C)C[C@H]2OCCCC[C@@H](C)Oc3ccc(NC(=O)Nc4ccc(C(F)(F)F)cc4)cc3C(=O)N([C@H](C)CO)C[C@@H]2C)cc1,22
CC1CCCCN1S(=O)(=O)c1ccc(Cl)cc1 (stereo not given),-5
O=C(O)c1ccccc1C(=O)NCC1CCCO1 (stereo not given),3
COc1ccc(NC(=O)Nc2ccc3c(c2)C(=O)N([C@H](C)CO)C[C@H](C)[C@@H](CN(C)CC2CCCCC2)O3)cc1,-1
COC(=O)C(CC#Cc1ccc2c(c1)[C@]1(C(=O)N2)[C@H](c2ccc(O)cc2)N2[C@H](c3ccccc3)[C@H](c3ccccc3)OC(=O)[C@H]2[C@@H]1C(=O)N1CCCCCCC1)C(=O)OC,40
Cc1noc(C)c1NC(=O)Nc1cccc2c1O[C@@H](CN(C)Cc1ccc(Oc3ccccc3)cc1)[C@@H](C)CN([C@@H](C)CO)C2=O,0
CCN1C(=O)/C(=C\c2ccc(N(C)C)cc2Cl)OC1=S,929*
C[C@@H]1CCCCO[C@H](CN(C)Cc2ccncc2)[C@@H](C)CN([C@H](C)CO)C(=O)c2cc(NC(=O)c3ccncc3)ccc2O1,5
COc1ccc(S(=O)(=O)N(C)C[C@H]2Oc3c(NC(=O)c4nc5ccccc5s4)cccc3C(=O)N([C@H](C)CO)C[C@H]2C)cc1,-3
C[C@@H]1CN([C@H](C)CO)C(=O)c2cc(NC(=O)CCC(F)(F)F)ccc2O[C@H]1CN(C)C(=O)Nc1ccccc1,-6
Cc1noc(C)c1NC(=O)N(C)C[C@@H]1Oc2ccc(NC(=O)CCCCCC(=O)Nc3ccccc3N)cc2C(=O)N([C@H](C)CO)C[C@@H]1C,-4
CCOC(=O)N1CCN(Cc2cc(=O)oc3ccc(OC)cc23)CC1,-2
C[C@@H]1CN([C@H](C)CO)C(=O)c2cccc(NC(=O)CCCCCC(=O)Nc3ccccc3N)c2O[C@@H]1CN(C)S(=O)(=O)c1cccs1,32
CCOC(=O)c1csc(-c2cccs2)n1,-1
C[C@H]1CN([C@@H](C)CO)C(=O)Cc2cc(NC(=O)C3CCCCC3)ccc2O[C@H]1CN(C)CC1CCCCC1,12
C=CCNc1sc2c(N)nc(N)nc2c1C#N,5
CCC(C)S(=O)(=O)c1oc(-c2ccc(C)cc2)nc1S(=O)(=O)c1ccccc1 (stereo not given),219*
C=CCNC(=O)[C@@H]1[C@H]2C(=O)O[C@H](c3ccccc3)[C@H](c3ccccc3)N2[C@H](c2ccccc2OCCO)[C@@]12C(=O)N(C(=O)OCCOC)c1ccc(C#CCC(C(=O)OC)C(=O)OC)cc12,110*
CCOC(=O)c1cnc(N2CCOCC2)nc1N,29
SMILES,U2OS ROS induce
O=C1O[C@@H](c2ccccc2)[C@@H](c2ccccc2)N2[C@@H](c3ccc(OCCO)cc3)[C@]3(C(=O)Nc4ccc(C#CCCO)cc43)[C@@H](C(=O)N3CCCCCCC3)[C@H]12,17
Cc1ccc(S(=O)(=O)N(C)C[C@@H]2Oc3ccc(NC(=O)Nc4c(C)noc4C)cc3CC(=O)N([C@@H](C)CO)C[C@@H]2C)cc1,-1
Cc1ccc(S(=O)(=O)Nc2cccc3c2O[C@H](CN(C)C(=O)Nc2ccc(C(F)(F)F)cc2)[C@H](C)CN([C@H](C)CO)C3=O)cc1,34
O=S(=O)(N[C@@H]1CCCN(Cc2cccc(OCCO)c2)C1)c1ccc(Cl)c(Cl)c1,25
C[C@@H]1CN([C@H](C)CO)C(=O)Cc2cc(NC(=O)Nc3ccccc3)ccc2O[C@@H]1CN(C)CC1CCCCC1,-9
COc1ccccc1NC(=O)c1ccc(C(C)(C)C)cc1,4
O=C1/C(=C/c2ccc(O)cc2)SC(=S)N1CCc1ccccc1,127*
COc1cc(/C=C/C(=O)/C=C/c2ccc(N(C)C)cc2)cc(OC)c1OC,56
C=CCNC(=O)[C@H]1[C@@H]2C(=O)O[C@@H](c3ccccc3)[C@@H](c3ccccc3)N2[C@@H](c2ccccc2OCCO)[C@]12C(=O)Nc1ccc(C#CCCO)cc12,72
